Results on 14 compounds are retold here after PubChem BioAssay (EPA / NIEHS).

Experiment [1] in a line: CCTE_Shafer_MEA_dev_per_burst_interspike_interval: CCTE's Neural Network Formation Assay for Burst Interspike Interval, Shafer Lab (AID 2284044).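 For AC50: potency for a decrease of within-burst interspike interval below DMSO level.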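 Note: mean spike spacing inside bursts as AUC over recordings on days 5 7 9 12.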 The procedure, abridged:
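Primary rat cortical neurons on 48-well MEA plates, exposed from day 0 through day 12, treatment renewed at DIV 5 and 9. Within-burst interspike interval recorded days 5, 7, 9, 12, well-averaged, summarised as AUC; negative fit versus DMSO.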

The nature of experiment [2]: CCTE_Shafer_MEA_dev_burst_duration_mean: CCTE's Neural Network Formation Assay for Mean Burst Duration, Shafer Lab (AID 2284045).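 For AC50: curve fitted for loss meaning shorter burst duration than DMSO.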 The method in brief: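 Mean single-electrode burst duration (first to last spike), averaged over bursting electrodes per well, then integrated as area-under-curve across recordings at days 5, 7, 9 and 12. Rat cortical cultures on MEAs, compound present from plating, refreshed at feeds.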

Experiment [3] in a line: CCTE_Shafer_MEA_dev_interburst_interval_mean: CCTE's Neural Network Formation Assay for Mean Interburst Interval, Shafer Lab (AID 2284046).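 Note: curve fitted for decrease in interburst interval relative to DMSO.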 The method in brief: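 Primary rat cortical neurons on PEI-coated 48-well MEA plates (laminin added with cells at plating) (16 electrodes/well), exposed from plating day 0 with renewal at DIV 5 and 9. Mean inter-burst interval averaged over bursting electrodes, AUC across days 5, 7, 9, 12; DMSO baseline.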

Experiment [4] is described as follows: CCTE_Shafer_MEA_dev_inter_network_spike_interval_mean: CCTE's Neural Network Formation Assay for Mean Inter-network Spike Interval, Shafer Lab (AID 2284047).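 For AC50: potency for a decrease in mean inter-network spike interval below DMSO.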 The method in brief: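 Mean time between consecutive network-spike peaks, recorded extracellularly (adaptive spike detection) on DIV 5, 7, 9 and 12, summarized as trapezoidal AUC. Rat cortical cultures on MEAs dosed continuously days 0–12, re-dosed at feeds; loss-of-signal fit relative to DMSO.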

A short description of experiment [5]: CCTE_Shafer_MEA_dev_network_spike_number: CCTE's Neural Network Formation Assay for Number of Network Spikes, Shafer Lab (AID 2284048).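 For AC50: fit as a loss of signal meaning fewer network spikes than DMSO.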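 Note: synchronized bursts across electrodes counted on days 5 7 9 12 and integrated as AUC.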 The method in brief: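 Number of network spikes (coordinated firing across electrodes) recorded on days 5, 7, 9 and 12 and summarised as area under the curve. Rat cortical cultures on MEA, continuous compound exposure with full medium/treatment exchange at DIV 5 and 9.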

The nature of experiment [6]: CCTE_Shafer_MEA_dev_network_spike_peak: CCTE's Neural Network Formation Assay for Mean Number of Electrodes in Network Spike, Shafer Lab (AID 2284049).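 For AC50: fitted for loss of signal meaning fewer electrodes in network spikes than DMSO.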 The procedure, abridged: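 Rat cortical primary culture, 1.5 x 10^5 cells/well, 48-well MEA (16 electrodes/well). Dosing day 0 through DIV 12, full media/compound exchange DIV 5, 9. AxIS adaptive spike detection; AUC over days 5/7/9/12; loss-of-signal vs DMSO.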

The nature of experiment [7]: CCTE_Shafer_MEA_dev_spike_duration_mean: CCTE's Neural Network Formation Assay for Mean Spike Duration, Shafer Lab (AID 2284051).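 For AC50: potency for a decrease in mean network spike duration versus DMSO.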 The method in brief: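 Spontaneous activity was recorded on days 5, 7, 9 and 12 from rat cortical cultures grown on microelectrode arrays and dosed continuously from day 0, with media and compound renewed after the DIV 5 and 9 recordings. Network-spike duration was collapsed by area under the curve.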

Experiment [8] is described as follows: CCTE_Shafer_MEA_dev_network_spike_duration_std: CCTE's Neural Network Formation Assay for Standard Deviation of Network Spike Duration, Shafer Lab (AID 2284052).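 Note: hits are decreases in network spike duration SD versus DMSO vehicle.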 The procedure, abridged:
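Network spike duration variability was collapsed across recordings on days 5, 7, 9 and 12 by trapezoidal area-under-curve and fitted downward against DMSO. Cultures were rat cortical neurons on PEI-coated MEA plates, dosed continuously from plating, refed with compound DIV 5/9.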

Experiment [9] is described as follows: CCTE_Shafer_MEA_dev_per_network_spike_spike_number_mean: CCTE's Neural Network Formation Assay for Mean Number of Spikes in a Network Spike, Shafer Lab (AID 2284053).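 For AC50: fitted as decrease in spikes per network spike relative to DMSO.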 The method in brief: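 Mean spike count within each network spike, taken in a 0.05 s window at its peak, was recorded on days 5, 7, 9 and 12 and integrated as trapezoidal area under the curve. Rat cortical cultures on MEA plates received continuous compound from day 0, refreshed at medium changes on DIV 5 and 9.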

The subject of the next experiment is DIO2 (gene 1734). Kind of experiment: CCTE_GLTED_hDIO2: CCTE's human Deiodinase 2 (DIO2) Inhibition Assay, Great Lakes Toxicology and Ecology Division (GLTED) Lab (AID 2284050; active = hit-call score of the fitted dose curve at least 0.9, where 1 is the maximum). The procedure, abridged: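 Iodide released by human deiodinase 2 over 3 h with test chemical, measured spectrophotometrically via Sandell-Kolthoff cerium/arsenic reaction. Run n=3; inhibition referenced to DMSO.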

Where “and” joins values, the source holds several entries; their conditions need not be identical. Equal entries are not always repeated. Some compounds were tested as several samples or in several runs, with calls that do not always agree. Calls of active or inactive are those of the source. Rule for the calls, unless noted: active = hit-call score of the fitted dose curve at least 0.9, where 1 is the maximum; inactive = score below 0.9.

The term AC50 denotes the concentration at which the activity in the assay is half-maximal. For the compound `CCCN(CC)CC1COC2(CCC(C(C)(C)C)CC2)O1` (stereo not drawn), the half-maximal activity concentration (AC50) in experiment [1] is 0.234 µM (active); in experiment [2], 0.157 µM (active); in [3] it was 0.325 µM (active); in [4], 0.257 µM (active); in [5], 0.0933 µM (active); in experiment [6] it was 0.305 µM (active). In addition, the half-maximal activity concentration (AC50) is 0.275 µM (active) in [7], 0.0662 µM (active) in experiment [8] and 0.272 µM (active) in experiment [9].

As for `OC(c1ccc(Cl)cc1)(c1ccc(Cl)cc1)C(Cl)(Cl)Cl`, the half-maximal activity concentration (AC50) in the experiment with DIO2 (gene 1734) is 76.4 µM (active).

Consider `COC(=O)N(C(=O)N1CO[C@@]2(C(=O)OC)Cc3cc(Cl)ccc3C2=N1)c1ccc(OC(F)(F)F)cc1`, for which the compound was classed as inactive in [1], in experiment [2], in experiment [3], in [4], in experiment [5] and in experiment [8]. The compound was called inactive in [9]. Also, the AC50 in [6] was 25.9 µM (active); in experiment [7], 15 µM (active).

In the case of `O=C1C2CC=CCC2C(=O)N1SC(Cl)(Cl)Cl` (stereo not drawn), the AC50 was 16.2 µM (active) in experiment [1]; 9.95 µM (active) in [3]; 9.85 µM (active) and 16.2 µM (active) in experiment [6]; 9.85 µM (active) in experiment [7]; 9.85 µM (active) in [9]. The compound was called inactive in experiment [1], in [2], in experiment [3], in experiment [4], in experiment [5] and in experiment [7]. For the same compound, the compound was called inactive in [8] and in experiment [9].

As to `CCOC(=O)C(C)OC(=O)c1cc(Oc2ccc(C(F)(F)F)cc2Cl)ccc1[N+](=O)[O-]` (stereo not drawn), the call in experiment [1], in experiment [2], in experiment [3], in experiment [4], in experiment [5] and in experiment [6] was inactive. Moreover, the outcome in experiment [7], in experiment [8] and in experiment [9] was inactive.

As for `C=C(C)CN(CC)c1c([N+](=O)[O-])cc(C(F)(F)F)cc1[N+](=O)[O-]`, the AC50 was 22.1 µM (active) in [1]; 22.2 µM (active) in [3]; 23.2 µM (active) in [5]; 18.1 µM (active) in experiment [6]; 13.2 µM (active) in [7]; 13.1 µM (active) in experiment [8]. In [9], the AC50 is 14.1 µM (active). The compound was classed as inactive in experiment [2] and in experiment [4].

Take `COP(=S)(OC)Oc1ccc([N+](=O)[O-])c(C)c1`: the result in experiment [1], in experiment [2], in experiment [3], in [4], in [5] and in [6] was inactive. Also, the result in [7], in experiment [8] and in experiment [9] was inactive.

For `COP(=S)(OC)SCn1nnc2ccccc2c1=O`, the compound was called inactive in experiment [1], in experiment [2], in experiment [3], in experiment [4], in [5] and in experiment [8]. Further, the AC50 in [6] was 15 µM (active); in [7] it was 27.2 µM (active); in [9] it was 24.9 µM (active).

Turning to `CC1(C)C(C=C(Cl)Cl)C1C(=O)OC(C#N)c1cccc(Oc2ccccc2)c1` (stereo not drawn), the compound was classed as inactive in experiment [1], in [2], in experiment [3], in experiment [4], in experiment [5] and in experiment [6]. The result in [7], in experiment [8] and in [9] was inactive. For the same compound, the half-maximal activity concentration (AC50) is 3.49 µM (active) in [3]; 2.98 µM (active) in experiment [5]; 11.4 µM (active) in experiment [6]; 6.93 µM (active) in experiment [7]; 2.2 µM (active) in experiment [8]; 6.97 µM (active) in [9].

As for `O=C(Nc1ccccc1-c1ccc(Cl)cc1)c1cccnc1Cl`, the half-maximal activity concentration (AC50) in experiment [1] was 5.35 µM (active); in [3], 2.59 µM (active); in experiment [4], 0.01 µM (active); in experiment [6] it was 9.92 µM (active); in [7], 4.26 µM (active); in [8], 1.14 µM (active). Moreover, in experiment [9], the AC50 was 1.13 µM (active). The compound was called inactive in [1], in experiment [2], in [3], in experiment [4], in experiment [5] and in [6]. Moreover, the result in experiment [7], in experiment [8] and in experiment [9] was inactive.

Regarding `Cc1nc(N(C)C)nc(OC(=O)N(C)C)c1C`, the AC50 with DIO2 (gene 1734) is 44.6 µM (active).

On to `CS(=O)(=O)c1cc(C(F)(F)F)ccc1C(=O)c1cnoc1C1CC1`, for which the compound was called inactive in [1], in [2], in experiment [3], in experiment [4], in experiment [5] and in [6]. Further, the compound was classed as inactive in experiment [7], in experiment [8] and in experiment [9].

`CC1(C)C(C(=O)OC(C#N)c2cccc(Oc3ccccc3)c2)C1(C)C` (stereo not drawn): the AC50 was 18.5 µM (active) in [1]; 2.56 µM (active) in [4]; 0.515 µM (active) in experiment [5]; 13.5 µM (active) in [6]; 16.2 µM (active) in [7]; 10 µM (active) in experiment [9]. Also, the compound was called inactive in [2], in experiment [3] and in experiment [8].

Take `CS(=O)(=O)c1ccc(C(=O)C2C(=O)CCCC2=O)c([N+](=O)[O-])c1`: the outcome in experiment [1], in [2], in [3], in experiment [4], in experiment [5] and in experiment [6] was inactive. Besides, the call in experiment [7], in experiment [8] and in experiment [9] was inactive. Also, the concentration at half-maximal activity (AC50) with DIO2 (gene 1734) is 24.8 µM (active).
